Among all 290,000 compounds or so, about 1,000 (0.34%) were called active. Rule as the data show it: active = inhibition above about 50% (passing the limit was not always enough); inconclusive = no clear call, values can overlap the other calls. This excerpt belongs to a sample that is enriched for actives.
Molecular target: SUMO-conjugating enzyme UBC9 (Homo sapiens) (UniProt P63279)
Test: inhibitors of in vitro SUMOylation cascade, primary screen, biochemical, HTRF, uHTS (AID 2006)
Conditions: HTRF SUMOylation assay, SAE1/SAE2 + UBC9, in vitro, at 35 µM, stronger effect = higher value

Sequence of SUMO-conjugating enzyme UBC9 (Homo sapiens) (P63279 whole entry, looked up): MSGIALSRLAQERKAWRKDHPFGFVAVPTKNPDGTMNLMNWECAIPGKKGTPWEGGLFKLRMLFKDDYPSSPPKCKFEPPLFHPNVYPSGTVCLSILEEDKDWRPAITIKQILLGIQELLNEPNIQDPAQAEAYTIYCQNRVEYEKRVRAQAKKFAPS

Row | Structure (SMILES) | inhibition | inhibition (average of repeat tests)
1 | CC(=O)N1c2ccc(S(=O)(=O)N3CCCC(C(=O)Nc4cccc(F)c4)C3)cc2CC1C (stereo unspecified) | 12.3% (inactive) | 
2 | CCCCCCNS(=O)(=O)c1ccccc1Br | 21.7% (inactive) | 
3 | COc1ccc(C(=O)CC(=O)c2ccc(C)cc2)c(O)c1 | -0.3% (inactive) | 
4 | Cc1ccc2nc(-c3ccncc3)cc(C(=O)Nc3ccc(OC(F)F)cc3)c2c1 | 61.9% (active) | 
5 | O=c1onc(-c2c(F)cccc2F)n1-c1ccccc1Cl | -6.5% (inactive) | 
6 | Cc1ccc2nc(-c3ccncc3)cc(C(=O)Nc3ccc4c(c3)OCCO4)c2c1 | 23.4% (inactive) | 
7 | CCCC(=O)Nc1cccc(-c2cn3ccsc3n2)c1 | -25.1% (inactive) | 
8 | Cc1sc2ncn(CC(=O)NCCN(C)C)c(=O)c2c1S(=O)(=O)N1CCC(C)CC1 | -5.2% (inactive) | 
9 | CCOC(=O)c1c(C)[nH]c(C(=O)NCc2ccccc2OC)c1C | 21.6% (inactive) | 
10 | Cc1c(C)c2c(OCC(=O)N[C@@H](C(=O)O)c3ccccc3)cc3c(c2oc1=O)CCC(C)(C)O3 | 44% (inactive) | 
11 | CC(O)c1ccc(OCCN(C)c2ccccn2)cc1 (stereo unspecified) | 20.8% (inactive) | 
12 | CCOC(=O)c1c(-c2ccccc2)oc2cc(Br)c(O)cc12 | 6.4% (inactive) | 
13 | CCCCCC(=O)Nc1ccc(-c2cn3cccnc3n2)cc1 | 50.5% (active) | 60.8%
14 | CC1CCCCC1NC(=O)CSc1nnc(-c2ccncc2)n1CCCN(C)C (stereo unspecified) | 8.9% (inactive) | 
15 | Cc1cccc(OCC(O)Cn2c(N3CCCCC3)nc3c2c(=O)[nH]c(=O)n3C)c1 (stereo unspecified) | 20.6% (inactive) | 
16 | CC(C)c1nnc(NC(=O)CCC(=O)N2CCN(c3cccc(Cl)c3)CC2)s1 | 1.4% (inactive) | 
17 | Cc1ccc(C)c(NC(=O)NNC(=O)c2ccc3ccccc3c2O)c1 | 4.2% (inactive) | 
18 | Cc1ccc(/C=C/C(=O)Nc2ccc([N+](=O)[O-])c(NC(=O)/C=C/c3ccc(C)o3)c2)o1 | 74.6% (active) | 
19 | CC(=O)NCC(=O)N1CCC(n2nccc2NC(=O)CCCc2ccccc2)CC1 | -2.9% (inactive) | 
20 | Cc1ccc(NC(=O)CN2CCc3ccccc3C2)cc1C | -5.2% (inactive) | 
21 | Cc1cccc(C)c1N1C(=O)CN(Cc2ccccc2)C1=S | 3.1% (inactive) | 
22 | CCC(C)(C)NC(=O)C(c1ccc(OC)cc1)N(C(=O)CCC(=O)Nc1cc(C)on1)c1ccc(OC)cc1OC (stereo unspecified) | 6% (inactive) | 
23 | O=C(c1cccnc1)N1CCN(S(=O)(=O)c2cccs2)CC1 | -2% (inactive) | 
24 | O=c1c(-c2ccccc2)coc2cc(O)ccc12 | 20.1% (inactive) | 
25 | CNC(=S)N/N=C/c1ccc(OCc2ccccc2)c(Br)c1 | 11.3% (inactive) | 

Reference: PubChem BioAssay AID2006 (Sanford-Burnham Center for Chemical Genomics, 2009)
